Test results taken from article PMC7862700, “An all-to-all approach to the identification of sequence-specific readers for epigenetic DNA modifications on cytosine”.

What was measured:
Test in all cases: DAPPL (digital affinity profiling via proximity ligation, sequencing); 10 mM Tris-HCl pH 7.5, 50 mM NaCl, 1 mM DTT, 4% glycerol, room temperature, 30 min; GST-TFs on glutathione beads, 16-mer random dsDNA library, 0.1% formaldehyde crosslink after washing; high values mean tight binding
Details in all cases: protein: recombinant; tags: N-terminal GST; dsDNA, one strand shown
ERF = biological target: T1, ERF (Homo sapiens, UniProt P50548 1-548)
T1 sequence: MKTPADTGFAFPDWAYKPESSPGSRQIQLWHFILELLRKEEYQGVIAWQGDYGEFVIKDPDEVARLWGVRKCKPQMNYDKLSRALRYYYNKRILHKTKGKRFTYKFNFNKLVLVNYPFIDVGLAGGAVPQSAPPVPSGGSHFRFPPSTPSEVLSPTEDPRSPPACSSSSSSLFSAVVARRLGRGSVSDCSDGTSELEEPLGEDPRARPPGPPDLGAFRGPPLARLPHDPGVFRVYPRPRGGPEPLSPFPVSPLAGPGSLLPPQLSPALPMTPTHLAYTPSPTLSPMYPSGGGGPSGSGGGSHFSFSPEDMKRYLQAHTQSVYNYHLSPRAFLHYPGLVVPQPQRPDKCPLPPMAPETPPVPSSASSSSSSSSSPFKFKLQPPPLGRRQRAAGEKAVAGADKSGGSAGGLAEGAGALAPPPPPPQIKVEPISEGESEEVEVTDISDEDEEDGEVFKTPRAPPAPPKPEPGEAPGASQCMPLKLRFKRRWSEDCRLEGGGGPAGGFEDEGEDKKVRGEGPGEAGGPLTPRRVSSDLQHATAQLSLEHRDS
Outline: (§1)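 Beads coated with glutathione captured GST-fused human transcription factors that had been expressed in yeast, and the factors were then given DNA barcodes and pooled with a tag-only sample. The pools were incubated with 200 nmole of a random double-stranded 16-mer DNA library in Tris/NaCl/DTT/glycerol buffer for 30 min at room temperature, washed, crosslinked with 0.1% formaldehyde and proximity-ligated with BsaI/T4 ligase at 37 °C for 1 h. PCR amplification and Illumina NextSeq500 sequencing came last. Binding signal is each hexamer's read frequency for a factor divided by its frequency for the tag-only sample.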

ETV3L = biological target: T2, ETV3L (Homo sapiens, UniProt Q6ZN32 1-361)
T2 sequence: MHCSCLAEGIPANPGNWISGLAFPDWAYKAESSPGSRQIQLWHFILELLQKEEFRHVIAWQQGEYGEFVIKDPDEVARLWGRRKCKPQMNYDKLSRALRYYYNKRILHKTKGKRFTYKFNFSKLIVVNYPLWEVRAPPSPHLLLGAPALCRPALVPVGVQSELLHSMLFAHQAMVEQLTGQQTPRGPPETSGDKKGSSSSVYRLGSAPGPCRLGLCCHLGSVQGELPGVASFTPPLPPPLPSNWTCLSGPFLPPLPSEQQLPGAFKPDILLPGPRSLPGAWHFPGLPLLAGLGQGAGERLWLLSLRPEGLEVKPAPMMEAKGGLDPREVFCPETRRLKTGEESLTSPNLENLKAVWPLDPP
Outline: as §1

ETS2 = biological target: T3, ETS2 (Homo sapiens, UniProt P15036 1-469)
T3 sequence: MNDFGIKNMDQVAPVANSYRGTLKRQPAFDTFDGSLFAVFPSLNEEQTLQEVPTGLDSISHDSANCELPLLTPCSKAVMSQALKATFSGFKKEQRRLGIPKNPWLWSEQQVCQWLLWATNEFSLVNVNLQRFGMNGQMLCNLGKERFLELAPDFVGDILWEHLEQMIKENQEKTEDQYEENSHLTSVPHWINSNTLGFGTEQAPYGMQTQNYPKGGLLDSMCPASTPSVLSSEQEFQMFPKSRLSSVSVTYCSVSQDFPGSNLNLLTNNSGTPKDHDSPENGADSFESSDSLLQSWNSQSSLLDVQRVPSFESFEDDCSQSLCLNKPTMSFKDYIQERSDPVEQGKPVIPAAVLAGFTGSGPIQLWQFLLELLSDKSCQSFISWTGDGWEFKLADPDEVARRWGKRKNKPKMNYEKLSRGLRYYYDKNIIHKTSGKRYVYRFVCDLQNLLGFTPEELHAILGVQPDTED
Outline: as §1

SPDEF = biological target: T4, SPDEF (Homo sapiens, UniProt O95238 1-335)
T4 sequence: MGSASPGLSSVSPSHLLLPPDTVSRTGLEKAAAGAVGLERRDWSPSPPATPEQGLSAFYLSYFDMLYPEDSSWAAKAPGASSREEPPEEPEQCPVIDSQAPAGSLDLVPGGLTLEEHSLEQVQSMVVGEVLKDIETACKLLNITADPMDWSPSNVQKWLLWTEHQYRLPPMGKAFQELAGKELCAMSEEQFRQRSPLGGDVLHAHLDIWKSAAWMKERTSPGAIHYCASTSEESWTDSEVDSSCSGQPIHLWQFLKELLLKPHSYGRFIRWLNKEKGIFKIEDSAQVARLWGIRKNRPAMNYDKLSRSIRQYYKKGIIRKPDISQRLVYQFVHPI
Outline: as §1

ETV7 = biological target: T5, ETV7 (Homo sapiens, UniProt Q9Y603 1-341)
T5 sequence: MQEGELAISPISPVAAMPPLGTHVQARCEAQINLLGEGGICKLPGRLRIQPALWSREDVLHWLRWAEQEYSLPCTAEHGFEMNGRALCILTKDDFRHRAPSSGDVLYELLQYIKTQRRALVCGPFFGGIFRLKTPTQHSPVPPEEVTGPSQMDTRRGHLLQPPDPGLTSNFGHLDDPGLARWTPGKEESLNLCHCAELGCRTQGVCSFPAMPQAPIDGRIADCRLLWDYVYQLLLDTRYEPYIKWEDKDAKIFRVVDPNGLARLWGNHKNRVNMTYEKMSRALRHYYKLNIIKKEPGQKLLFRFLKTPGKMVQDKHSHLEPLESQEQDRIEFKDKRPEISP
Outline: as §1

ELF5 = biological target: T6, ELF5 (Homo sapiens, UniProt Q9UKW6-2 1-255)
T6 sequence: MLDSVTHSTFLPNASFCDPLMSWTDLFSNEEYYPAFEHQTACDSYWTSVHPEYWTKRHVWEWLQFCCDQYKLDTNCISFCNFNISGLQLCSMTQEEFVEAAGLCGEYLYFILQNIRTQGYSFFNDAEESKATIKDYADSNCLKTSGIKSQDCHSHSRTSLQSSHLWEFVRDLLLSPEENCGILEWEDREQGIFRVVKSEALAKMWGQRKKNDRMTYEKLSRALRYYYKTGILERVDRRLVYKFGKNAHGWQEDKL
Outline: as §1

ETV3 = biological target: T7, ETV3 (Homo sapiens, UniProt P41162-2 1-143)
T7 sequence: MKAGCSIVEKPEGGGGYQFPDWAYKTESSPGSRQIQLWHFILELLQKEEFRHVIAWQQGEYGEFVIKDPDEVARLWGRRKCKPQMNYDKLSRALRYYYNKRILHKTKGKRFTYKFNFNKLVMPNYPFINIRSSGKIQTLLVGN
Outline: as §1

ETV6 = ETV6 (Homo sapiens, UniProt P41212 1-452)
Outline: as §1

Sequence of ETV6 (P41212 whole entry): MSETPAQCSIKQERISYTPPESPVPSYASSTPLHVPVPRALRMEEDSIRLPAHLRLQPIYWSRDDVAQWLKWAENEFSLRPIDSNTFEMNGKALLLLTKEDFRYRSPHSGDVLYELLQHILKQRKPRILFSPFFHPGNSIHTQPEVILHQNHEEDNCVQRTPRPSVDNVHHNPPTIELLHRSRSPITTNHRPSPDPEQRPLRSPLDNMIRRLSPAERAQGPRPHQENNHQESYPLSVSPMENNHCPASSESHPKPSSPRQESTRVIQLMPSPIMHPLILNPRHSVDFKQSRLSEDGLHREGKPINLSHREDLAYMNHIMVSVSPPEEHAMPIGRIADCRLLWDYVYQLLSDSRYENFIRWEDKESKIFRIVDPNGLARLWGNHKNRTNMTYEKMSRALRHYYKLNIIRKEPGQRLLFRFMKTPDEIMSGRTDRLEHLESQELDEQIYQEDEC

Sequence	binding signal (ERF)	binding signal (ETV3L)	binding signal (ETS2)	binding signal (SPDEF)	binding signal (ETV7)	binding signal (ELF5)	binding signal (ETV3)	binding signal (ETV6)
ACGACG	1.14 fold enrichment (6-mer frequency, TF over GST control)	1.08 fold enrichment (6-mer frequency, TF over GST control)	1.12 fold enrichment (6-mer frequency, TF over GST control)	1.14 fold enrichment (6-mer frequency, TF over GST control)	1.25 fold enrichment (6-mer frequency, TF over GST control)	1.15 fold enrichment (6-mer frequency, TF over GST control)	1.16 fold enrichment (6-mer frequency, TF over GST control)	1.2 fold enrichment (6-mer frequency, TF over GST control)
ACCGCT	1.21 fold enrichment (6-mer frequency, TF over GST control)	1.12 fold enrichment (6-mer frequency, TF over GST control)	1.1 fold enrichment (6-mer frequency, TF over GST control)	1.06 fold enrichment (6-mer frequency, TF over GST control)	1.13 fold enrichment (6-mer frequency, TF over GST control)	1.05 fold enrichment (6-mer frequency, TF over GST control)	1.04 fold enrichment (6-mer frequency, TF over GST control)	1.15 fold enrichment (6-mer frequency, TF over GST control)
ACACAA	1.26 fold enrichment (6-mer frequency, TF over GST control)	1.2 fold enrichment (6-mer frequency, TF over GST control)	1.25 fold enrichment (6-mer frequency, TF over GST control)	1.17 fold enrichment (6-mer frequency, TF over GST control)	1.08 fold enrichment (6-mer frequency, TF over GST control)	1.17 fold enrichment (6-mer frequency, TF over GST control)	1.13 fold enrichment (6-mer frequency, TF over GST control)	1.2 fold enrichment (6-mer frequency, TF over GST control)
GTATTC	1.29 fold enrichment (6-mer frequency, TF over GST control)	1.25 fold enrichment (6-mer frequency, TF over GST control)	1.33 fold enrichment (6-mer frequency, TF over GST control)	1.21 fold enrichment (6-mer frequency, TF over GST control)	1.34 fold enrichment (6-mer frequency, TF over GST control)	1.31 fold enrichment (6-mer frequency, TF over GST control)	1.34 fold enrichment (6-mer frequency, TF over GST control)	1.28 fold enrichment (6-mer frequency, TF over GST control)
TACAAT	1.31 fold enrichment (6-mer frequency, TF over GST control)	1.25 fold enrichment (6-mer frequency, TF over GST control)	1.34 fold enrichment (6-mer frequency, TF over GST control)	1.28 fold enrichment (6-mer frequency, TF over GST control)	1.24 fold enrichment (6-mer frequency, TF over GST control)	1.24 fold enrichment (6-mer frequency, TF over GST control)	1.28 fold enrichment (6-mer frequency, TF over GST control)	1.26 fold enrichment (6-mer frequency, TF over GST control)
CAGCTT	1.28 fold enrichment (6-mer frequency, TF over GST control)	1.2 fold enrichment (6-mer frequency, TF over GST control)	1.21 fold enrichment (6-mer frequency, TF over GST control)	1.24 fold enrichment (6-mer frequency, TF over GST control)	1.15 fold enrichment (6-mer frequency, TF over GST control)	1.11 fold enrichment (6-mer frequency, TF over GST control)	1.21 fold enrichment (6-mer frequency, TF over GST control)	1.11 fold enrichment (6-mer frequency, TF over GST control)
GCTGTT	1.08 fold enrichment (6-mer frequency, TF over GST control)	1.1 fold enrichment (6-mer frequency, TF over GST control)	1.09 fold enrichment (6-mer frequency, TF over GST control)	1.08 fold enrichment (6-mer frequency, TF over GST control)	1.21 fold enrichment (6-mer frequency, TF over GST control)	1.04 fold enrichment (6-mer frequency, TF over GST control)	1.15 fold enrichment (6-mer frequency, TF over GST control)	1.03 fold enrichment (6-mer frequency, TF over GST control)
CGACTT	1.62 fold enrichment (6-mer frequency, TF over GST control)	1.62 fold enrichment (6-mer frequency, TF over GST control)	1.76 fold enrichment (6-mer frequency, TF over GST control)	1.54 fold enrichment (6-mer frequency, TF over GST control)	1.53 fold enrichment (6-mer frequency, TF over GST control)	1.72 fold enrichment (6-mer frequency, TF over GST control)	1.78 fold enrichment (6-mer frequency, TF over GST control)	1.79 fold enrichment (6-mer frequency, TF over GST control)
